The text below walks through data of PubChem BioAssay (NCATS).

Holding throughout (test): qHTS profiling for inhibitors of Plasmodium falciparum proliferation (AID 504749); also: nearly all actives have a fitted effect of over 60% in size
Holding throughout (details): P. falciparum in erythrocytes, SYBR Green DNA, 72 h; series mostly up to 28.7 µM
In general terms: In qHTS, concentration-response curves come from the screen itself.

In one assay the test system is SC27B. In outline: (§1)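 SYBR Green fluorescence of parasite DNA, read after lysis and overnight dark incubation, measured growth over 72 h in erythrocyte culture at 0.3% parasitemia and 2.5% hematocrit. Data normalised to DMSO and 0.29 uM artemisinin, with plate-drift correction.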
A further assay relates to TAB113. In outline:
as §1

The next assay relates to TAB165. In short, it runs like this:
as §1

Another assay deals with W2. In outline: as §1
In the next assay the test system is TAB109. In outline: as §1

Records with an inconclusive call do not appear. Active and inactive are the calls of the source. Calls follow the shape of the dose curve; as a rule, active = well fitted inhibition curve with a large enough effect; inconclusive = small, poorly fitted or top-dose-only effect; inactive = flat fitted curve, though single readings scatter.
Potency is read from the fitted curve at half-maximal effect.

As to `Cc1c(C)c2c(c(C)c1O)CC[C@@](C)(CCC[C@@H](C)CCC[C@@H](C)CCCC(C)C)O2`, the Potency result in the assay on SC27B, with TAB113, in the assay on TAB165 and in the assay with W2 was “inactive” in each case.
For `Oc1cc(O)c2c(c1)OC(c1ccc(O)c(O)c1)C(O)C2` (stereo unspecified), the Potency result in the assay with SC27B, in the assay with TAB109, in the assay with TAB113, in the assay with TAB165 and in the assay with W2 was “inactive” throughout.
For `NC(=O)c1ncn(C2OC(CO)C(O)C2O)n1` (stereo unspecified), the Potency result in the assay with SC27B, in the assay with TAB109, in the assay with TAB113, in the assay with TAB165 and in the assay on W2 was “inactive” in each case.
As to `Cc1cc(C(=O)NNCc2ccccc2)no1`, the Potency result in the assay on SC27B, in the assay with TAB109, in the assay with TAB113, with TAB165 and with W2 was “inactive” throughout.
On to `CC1(C)S[C@@H]2[C@H](NC(=O)[C@@H](NC(=O)N3CCNC3=O)c3ccccc3)C(=O)N2[C@H]1C(=O)O`, for which the Potency result in the assay with SC27B, with TAB109, in the assay on TAB113, in the assay with TAB165 and with W2 was “inactive” in each case.
For `CC(NNC(=O)c1ccccc1)c1ccccc1` (stereo unspecified), the Potency result with SC27B, in the assay on TAB109, in the assay on TAB113, in the assay on TAB165 and in the assay with W2 was “inactive” throughout.
As to `Nc1ncnc2c1ncn2[C@@H]1O[C@H](COP(=O)(O)OP(=O)(O)OP(=O)(O)O)[C@@H](O)[C@H]1O`, the Potency entry in the assay on SC27B, in the assay with TAB109, in the assay on TAB113, in the assay on TAB165 and with W2 was “inactive” throughout.
As for `CC[C@@]1(O)C(=O)OCc2c1cc1n(c2=O)Cc2cc3c([N+](=O)[O-])cccc3nc2-1`, the Potency with SC27B was 5.62 µM (active); in the assay on TAB109, 3.98 µM (active); in the assay on TAB113, 5.62 µM (active); with TAB165, 3.98 µM (active); with W2 it was 4.78 µM (active).
For `CCOC(=O)C1=C(C)NC(C)=C(C(=O)OCC)C1c1ccccc1C=CC(=O)OC(C)(C)C`, the Potency in the assay with SC27B is 11.2 µM (active); in the assay with TAB165, 11.2 µM (active); in the assay on W2 it was 6.75 µM (active).
On to `Cc1ccccc1OCC(O)CNCCOc1ccc(C(N)=O)cc1` (stereo unspecified), for which the Potency result with SC27B, in the assay on TAB109, in the assay with TAB113, in the assay on TAB165 and in the assay on W2 was “inactive” in each case.
In the case of `C[C@@H]1CCC2[C@@H](C)[C@@H](O)O[C@@H]3O[C@@]4(C)CC[C@@H]1[C@@]23OO4` (stereo partly specified), the Potency in the assay with SC27B was 0.002 µM (active); in the assay on TAB109, 0.001 µM (active); in the assay with TAB113, 0.0011 µM (active); with TAB165, 0.0009 µM (active); in the assay on W2, 0.0005 µM (active).
`COC(=O)CCC(=O)CN`: the Potency entry in the assay with SC27B, in the assay on TAB109, with TAB113, in the assay with TAB165 and with W2 was “inactive” each time.
For the compound `CCCCCCOc1ccc(C(=N)N(CCCC)CCCC)c2ccccc12`, the Potency in the assay with TAB109 was 7.94 µM (active); in the assay on TAB113, 10 µM (active); in the assay on TAB165 it was 12.6 µM (active); in the assay on W2 it was 3.38 µM (active).
